# Source: PubChem
# KCNQ2 enhance: potentiators of rat KCNQ2 potassium channel. CHO-K1 KCNQ2, FluxOR thallium flux fluorescence; hits give high values. hit rate 0.54% among 310,000. Potassium voltage-gated channel subfamily KQT member 2 (Rattus norvegicus), O88943. B-score at 10 µM;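 active = fluorescence ratio B-score at least 3 SD of library B-scores, with initial fluorescence B-score within 3 of them, cut at about 5.3 in these data; same plate scores as AID 2156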;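 note: B-score of peak minus minimum over baseline fluorescence ratio after K+ and Tl+ stimulus; positive B-score means potentiation of KCNQ2 with more thallium influx and brighter signal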
# KCNQ2 inh: rat KCNQ2 potassium channel inhibitors, primary screen, cell-based, CHO-K1, FluxOR thallium flux, B-score | 20 min; hits give low values | B-score at 10 µM | hit rate 1.1% among 310,000 | AID 2156, 2009;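 active = fluorescence ratio B-score at most minus 3 library SDs, with starting brightness B-score within 2 library SDs, cut at about -5.5 in these data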
# Kir21 confirm: mouse Kir2.1 channel blockers, retest, confirmation, cell-based, FluxOR thallium flux, duplicate; shares compounds with KCNQ2 enhance; Kir2.1-expressing cells, FluxOR thallium flux fluorescence; hits give low values; Tl flux remaining, % of negative control (hits give low values), % at 10 µM; hit rate 41% among 2,300;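 active = Primary-screen hit whose thallium flux fell at least 3 control SD below untreated wells in both duplicates, with normal baseline fluorescence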;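 note: 0% = blank wells without stimulus and 100% = stimulated no-compound controls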
# HEK293 Tl flux: alters thallium flux in parental HEK293 cells, Kir2.1 counter-screen. shares compounds with KCNQ2 enhance. FluxOR thallium flux fluorescence; 0% = unstimulated blank wells. FluxOR signal as % of negative control (100 = no effect), % at 10 µM. hit rate 19% among 2,300. AID 2105;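 active = dye signal at least 3 control SD above or below untreated wells in both duplicates, raw fluorescence within 3, either direction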;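 note: percent is based on the flux ratio of peak minus minimum fluorescence over baseline F0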
# CHO-K1 ctr: nonspecific thallium flux increase in parental CHO-K1, confirmation, counter-screen for KCNQ2 potentiator project, cell-based, FluxOR thallium flux, duplicate; shares compounds with KCNQ2 enhance; parental CHO-K1 cells, FluxOR thallium flux fluorescence; zero = vehicle mean+3SD, 100% = vehicle-minus-blank window; activity increase over 3SD of controls, % at 10 µM; hit rate 43% among 1,200;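 active = signal rise of at least 3 SD above the untreated control mean, in both duplicate wells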;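 note: counter screen of KCNQ2 potentiator hits so any rise reflects channel-independent effects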
# KCNQ1 sel pot: human KCNQ1 channel potentiation off-target, confirmation, selectivity assay for KCNQ2 potentiator project, cell-based, CHO, FluxOR thallium flux; shares compounds with KCNQ2 enhance; hit rate 28% among 1,200; CHO KCNQ1 stable, FluxOR thallium flux fluorescence; beyond 3SD, as % of vehicle-control signal; activation over 3SD threshold, % at 10 µM; AID 2283, 2010;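 active = fluorescence ratio rise of at least 3 SD of vehicle wells above their mean, in both replicate wells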;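 note: 0% = vehicle mean plus 3 SD and 100% = vehicle minus unstimulated blank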
# KCNQ2 pot confirm: rat KCNQ2 channel potentiators, confirmation, cell-based, CHO, FluxOR thallium flux, duplicate; shares compounds with KCNQ2 enhance; CHO-KCNQ2 cells, FluxOR thallium flux fluorescence; potentiation, less the hit threshold, % at 10 µM; hit rate 68% among 1,200; AID 2287, 2010;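 active = fluorescence ratio rising 3 SD or more over the vehicle control mean in both replicates, plus primary screen hit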;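 note: peak minus minimum thallium fluorescence divided by baseline after K/Tl stimulus; 0% = vehicle mean plus 3 SD and 100% = vehicle minus unstimulated blank difference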
# Kir2-1 sel: mouse Kir2.1 channel activation off-target, confirmation, selectivity assay for KCNQ2 potentiator project, cell-based, HEK293, FluxOR thallium flux. shares compounds with KCNQ2 enhance. HEK293 Kir2.1, FluxOR thallium flux fluorescence. activity over 3SD threshold, % at 10 µM. hit rate 2% among 1,200. AID 2345, 2010;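 active = fluorescence ratio rise of at least 3 SD above the vehicle-control mean, seen in both replicates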;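 note: 0% = vehicle mean plus 3 SD and 100% = vehicle minus no-stimulus blank window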
# KCNQ2 W236L pot: potentiators of retigabine-insensitive KCNQ2 W236L, mechanism study for KCNQ2 potentiator project, cell-based, rat KCNQ2 W236L, CHO, automated patch clamp; shares compounds with KCNQ2 enhance; automated patch clamp current; current increase over 3SD of negative controls (%), hits give high values, % at 25 µM; hit rate 10% among 940; AID 2558, 2010;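 active = current increase at least 3 SD of the untreated controls above them in both duplicate recordings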
# Target sequence (O88943 whole entry W236L, looked up): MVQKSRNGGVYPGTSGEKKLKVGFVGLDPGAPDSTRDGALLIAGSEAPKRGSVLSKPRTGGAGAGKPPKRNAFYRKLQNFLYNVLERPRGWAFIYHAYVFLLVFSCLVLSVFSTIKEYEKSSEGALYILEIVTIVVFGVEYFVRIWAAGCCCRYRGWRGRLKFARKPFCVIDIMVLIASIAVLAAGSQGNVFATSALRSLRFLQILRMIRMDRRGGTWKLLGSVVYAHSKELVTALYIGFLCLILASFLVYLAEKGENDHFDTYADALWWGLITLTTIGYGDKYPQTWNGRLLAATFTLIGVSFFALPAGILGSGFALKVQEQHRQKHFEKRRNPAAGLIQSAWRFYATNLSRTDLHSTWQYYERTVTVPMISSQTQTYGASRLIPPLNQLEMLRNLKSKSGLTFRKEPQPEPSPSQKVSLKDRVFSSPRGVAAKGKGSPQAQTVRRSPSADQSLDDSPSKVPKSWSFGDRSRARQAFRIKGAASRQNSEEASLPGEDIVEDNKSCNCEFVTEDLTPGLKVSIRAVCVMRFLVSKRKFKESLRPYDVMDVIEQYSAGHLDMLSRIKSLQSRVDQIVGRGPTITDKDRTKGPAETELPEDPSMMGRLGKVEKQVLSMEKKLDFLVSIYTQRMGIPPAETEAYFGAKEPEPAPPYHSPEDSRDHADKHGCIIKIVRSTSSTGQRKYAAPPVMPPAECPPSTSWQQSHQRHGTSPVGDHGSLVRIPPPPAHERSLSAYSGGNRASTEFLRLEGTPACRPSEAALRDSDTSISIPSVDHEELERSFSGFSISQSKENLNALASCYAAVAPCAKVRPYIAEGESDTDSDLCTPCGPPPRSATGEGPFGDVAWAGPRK
# Active calls of the source: *; i = inactive; nt = no result shown. The list is not random: actives were taken first. Their share in the collection is about 1.6%.
SMILES,KCNQ2 enhance,KCNQ2 inh,others
COCCn1c(SCC(=O)Nc2ncc(C)s2)nc2sc3c(c2c1=O)CCC3,0.28,i,
CCCCS(=O)(=O)N1CCCC(C(=O)NCC2CCCO2)C1 (centres undefined),nt,i,
CCCCn1nnc(NC(=O)CC23CC4CC(CC(C4)C2)C3)n1,19.7*,i,Kir21 confirm=i;HEK293 Tl flux=i;CHO-K1 ctr=10.1*;KCNQ1 sel pot=-24.5;KCNQ2 pot confirm=59.1*;Kir2-1 sel=-34.1;KCNQ2 W236L pot=i
CC(O)CNCCCOc1cccc(C(F)(F)F)c1 (centres undefined),2.21,i,
O=C(O)c1ccn2c(C(=O)c3ccc(Cl)cc3)c(-c3ccccc3)cc2c1,8.45*,i,Kir21 confirm=i;HEK293 Tl flux=i;CHO-K1 ctr=-6.5;KCNQ1 sel pot=-11.3;KCNQ2 pot confirm=15.5*;Kir2-1 sel=-25.0;KCNQ2 W236L pot=i
CC(=O)C(Sc1nc(N2CCOCC2)nc(N2CCOCC2)n1)C(=O)Nc1ccccc1 (centres undefined),6.05*,i,Kir21 confirm=i;HEK293 Tl flux=i;CHO-K1 ctr=10.3*;KCNQ1 sel pot=-4.1;KCNQ2 pot confirm=12.2*;Kir2-1 sel=-26.6;KCNQ2 W236L pot=i
O=C(Nc1ccc(F)cc1)c1sccc1SCc1cccc(C(F)(F)F)c1,nt,i,
Cc1ccccc1NC(=S)NC(=O)c1cc(-c2ccccc2)nc2ccccc12,6.21*,i,Kir21 confirm=i;HEK293 Tl flux=i;CHO-K1 ctr=-10.9;KCNQ1 sel pot=8.8*;KCNQ2 pot confirm=-21.8;Kir2-1 sel=-18.4
Cc1cc(OC(C)C(=O)NCc2ccccn2)c2c(C)c(C)c(=O)oc2c1 (centres undefined),0.81,i,
Cc1ccc(OCC(=O)N2N=C(C(F)(F)F)CC2(O)C(C)(C)C)cc1C (centres undefined),nt,i,
COCCCn1c(SCC(=O)NC(C)(C)C)nnc1-c1cccs1,0.45,i,
CC(CCc1ccc(O)cc1)NC1c2ccccc2-c2ccccc21 (centres undefined),2.8,i,Kir21 confirm=33.0%*;HEK293 Tl flux=i
O=c1cc(Cl)[nH]c(=O)n1Cc1ccccc1,1.12,i,
CCN1CCN(CCNC(=O)CSCc2nc(-c3ccc(OC)c(OC)c3)oc2C)CC1,9.98*,i,Kir21 confirm=i;HEK293 Tl flux=i;CHO-K1 ctr=22.5*;KCNQ1 sel pot=-15.3;KCNQ2 pot confirm=-20.8;Kir2-1 sel=-29.6
COc1cccc(OC)c1OCCOc1ccccc1OC(C)C,nt,i,Kir21 confirm=41.0%*;HEK293 Tl flux=i
OCCNCc1ccc(-c2ccccc2)cc1,1.03,i,
CC(C)NC(=O)CSc1nnc(-c2ccc3ncccc3c2)n1C,0.02,i,
O=C(NCCNC(=O)c1cc(Cl)ccc1Cl)c1ccccn1,nt,i,
O=C(NCCCN1CCOCC1)C(=O)N/N=C/c1cccc2ccccc12,0.09,i,
CCOC(=O)C1=C[C@]2(CC)CCCN3CCc4c(n1c1ccccc41)[C@@H]32,10.1*,i,CHO-K1 ctr=-3.7;KCNQ1 sel pot=60.7*;KCNQ2 pot confirm=39.1*;Kir2-1 sel=-58.2;KCNQ2 W236L pot=i
COc1cc(/C=C(\NC(C)=O)C(=O)Nc2cccc(O)c2)ccc1OC(C)=O,nt,i,
CCN(CC)CC#CCOC(c1ccccc1)c1ccccc1,nt,i,
COc1coc(C(O)CN)cc1=O (centres undefined),0.73,i,
CC(C)Cn1c(N)c(C(=O)COC(=O)[C@@H]2CCCN2C(=O)c2cccs2)c(=O)n(C)c1=O,nt,i,
O=C(CSc1nc2sccc2c(=O)[nH]1)N1CCN(c2ccccc2)CC1,nt,i,
SMILES,KCNQ2 enhance,KCNQ2 inh,others
Cc1cc(Br)ccc1OCCNCc1ccccc1,nt,i,Kir21 confirm=25.0%*;HEK293 Tl flux=i
CCc1nnc2c(N(C)S(=O)(=O)c3ccc(C)cc3)nc3ccccc3n12,1.4,i,
Cn1c(=O)c2c(SCC(=O)c3ccccc3)nc(C3CC3)nc2n(C)c1=O,5.4*,i,Kir21 confirm=i;HEK293 Tl flux=i;CHO-K1 ctr=84.2*;KCNQ1 sel pot=-14.4;KCNQ2 pot confirm=2.4*;Kir2-1 sel=-23.9;KCNQ2 W236L pot=i
CCOC(=O)c1c(-c2ccc(Cl)cc2)csc1NC(=O)CNCc1ccco1,nt,i,
Cc1c(NC(=O)CSc2ncnc3ccccc23)c(=O)n(-c2ccccc2)n1C,nt,i,
O=C(CSc1nc2[nH]ncc2c(=O)[nH]1)Nc1cccc(Cl)c1,nt,i,
O=C1NCCCc2c1oc1ccc(O)cc21,0.28,i,
O=C(COC(=O)c1cc(=O)c2ccccc2o1)NC1CCCC1,nt,i,
CCN1CCCC1CNC(=O)C(=O)NCCc1ccc(OC)c(OC)c1 (centres undefined),0.39,i,
Cc1nc2ccc(NC(=O)NCc3ccco3)cc2s1,0.31,i,
Cc1c(CC(=O)O)c(=O)oc2cc(OCc3ccc(Cl)cc3)ccc12,0.86,i,
COc1cc(Cl)c(S(=O)(=O)NCc2cccnc2)cc1Cl,nt,i,
COc1cc(C)c(C)cc1S(=O)(=O)NC1CC(C)(C)NC(C)(C)C1,nt,i,
O=C(Nc1sc2c(c1C(=O)O)CCC2)c1ccccc1,1.41,i,
CCc1nc(-n2[nH]c(=O)c3ccccc3c2=O)c2c3c(sc2n1)CCCC3,nt,i,
CC(C)C[C@@H](CO)N1CCN(Cc2ccc([N+](=O)[O-])cc2)CCC1=O,nt,i,
O=C1NC(=S)S/C1=C\c1coc2ccccc2c1=O,1.74,i,
COc1ccc(CNC(=O)C(c2ccco2)N(Cc2cccs2)C(=O)Cc2cccs2)cc1 (centres undefined),0.01,i,
CCc1ccc2c(CN3CCN(Cc4ccccc4)CC3)cc(=O)oc2c1,nt,i,
COc1cc(CCC(=O)NCCc2ccc(F)cc2)cc(OC)c1OC,2.02,i,
